# Test system: PPARg:RXRa 30nM:10nM, anti-RXR (NR concentration 30 nM, RXRa partner concentration 10 nM)
# Assay: PBM binding z-score (relative to random genomic background probes); higher = stronger binding; sequences stand for … in GC…GCGATTGACAGCGTAGAATGAAGG
# How it was run: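 On custom Agilent 4×180K arrays, double-stranded probes with 34-nt variable regions carried direct-repeat seeds, single-nucleotide variants, half-site ablations or random human genomic background. Ligand-free nuclear receptor dimers were applied for 1 h, and binding was read with antibodies against each partner (one per run). Binding z-scores come from regression-normalized fluorescence, with the random background probes as reference.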
row,Sequence,PBM binding z-score
1,TTACTAAGGTGAAGGTCGTTGATCCCTCTGTAGA,5.91
2,AGATGTAGGTTAAGGGTCATTCAGGTTGGTTCGC,9.52
3,CCGACTGGGCCATCAGGTCATTGATATCAACGTT,0.458
4,CAAACTAGGACACGAAAGGTCAAAGTCGAATGAC,3.92
5,CCTAGCAGGCCAGGGTAACTCAAGCATTTCGCTT,-1.01
6,TCTAGTTGGTCAAAGCTCACACACTCGAAATGCG,3.89
7,TCTTGTAGATCAACAGGAGGTTAAGACAGATCGA,2.4
8,TCTAGTTGCTCAAAGGTCACACACTCGAAATGCG,6.1
9,TCTGCTAGGTCAACGATGGACAGCTAATCTGCTA,2.13
10,GCTGCTAGGTCAGGTTTGTCAGCTAACGGGTACG,-0.284
11,CCTGCTGGGTCAATGGTCAGCTAAAGCAGCTCGC,1.83
12,GCAGACAAGTGAAACGCAGGTAACTCAGGGTGGC,-0.558
13,TCGAGTAGGTTACCAATGGGGCGTTCAGCTTTCT,0.919
14,CCTCGGAGGCCAACAGGAGGTCAGAGCTGCCAGA,-0.921
15,GTACCAAAGTGAATAGGTCGTTGATGAGTAGGCG,0.0456
16,GCTCGGAGGACAAGGTCAGAGTTTTGTCCGTAGA,-0.291
17,TAGCCTAGGCCAGATCGGGCCAGTATACGCTATA,-0.873
18,GCGACTGGGGCAAAGCAGGTTACCTTAAGGTTGG,-0.661
19,GCATATAGGTAATACAAGGTGAAAGTGCGATTGT,1.04
20,CCTACTGGGCCACGAAAGGTCATTGAATCAGTGA,2.28
21,TCGAGTAGGATACCAATGGGGCATTCAGCTTTCT,0.785
22,TCTGCTAGGTCAACGATGGTCAGCTAATCTGCTA,1.76
